Dicer processing: blocks human Dicer maturation of pre-miR-21; cat-ELCCA pre-miR-21 Dicer processing, chemiluminescence; stronger effect = higher value; z-score at 25 µM; 6% of 47,000 active; AID 1347074; in the data active = z-score above about 3, passing the limit was not always enough;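 also: plate controls were vehicle for no effect and no enzyme for full effect; higher signal means more uncleaved substrate so more Dicer inhibition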
Starred values were filed as active, the others as inactive. The full list was thinned out, with hits kept by preference.

SMILES | Dicer processing
Cc1ccc(C)c(-c2nc3ccc(N)cc3[nH]2)c1 | 3
Clc1ccc(SCc2ccsc2-c2ncns2)cc1 | -0.45
O=C(Nc1ccc(OC(F)(F)F)cc1)Nc1cc(C(F)(F)F)ccn1 | -0.41
CC1CC(N2CN=C(SCc3ccc([N+](=O)[O-])cc3)NC2)CC(C)(C)C1 (configuration not stated) | -2.4
COCCN1C(=O)c2oc3ccc(C)cc3c(=O)c2C1c1ccc(O)c(OC)c1 (configuration not stated) | -0.18
CC1=C(C(=O)OCC2CCCO2)C(c2ccccc2F)C2=C(CC(C)(C)CC2=O)N1 (configuration not stated) | 4.7*
O=C1C2C3C=CC(CC3)C2C(=O)N1c1cccc(Cl)c1 (configuration not stated) | 3.3*
COc1ccc(C2CC(=O)C3=C(C2)Nc2nc4ccccc4n2C3c2ccco2)cc1 (configuration not stated) | -0.8
COC(=O)c1cscc1N1C(=O)c2nccnc2C1=O | 2.3
O=C(Nc1ccc(Cl)c(Cl)c1Cl)C(Cl)Cl | -0.32
O=C(NCC1CCCO1)c1cc2n(n1)C(C(F)(F)F)CC(c1ccc(Br)cc1)N2 (configuration not stated) | 3.7*
O=C(c1nn2c(c1Cl)NC(c1ccco1)CC2C(F)(F)F)N1CCCC1 (configuration not stated) | 2.4
CN(C)CCCNc1sc(-c2ccccn2)c([N+](=O)[O-])c1[N+](=O)[O-] | 0.03
CN(C)c1ccc(C2N=C(c3ccc(Cl)cc3)NN2)cc1 (configuration not stated) | -0.5
O=C(O)CCCCCCCC(=O)c1ccccc1 | -2.4
CCOC(=O)c1c(NC(=S)N2CCN(C)CC2)sc(C)c1C | -1.9
CCCCN1CC(C(=O)OCC)=C(O)C1=O | -0.89
C=CCSC1=C(C#N)C(c2cccc3ccccc23)CC(=O)N1 (configuration not stated) | -0.04
O=C(Nc1ccc(S(=O)(=O)Nc2ncccn2)cc1)c1cc2ccccc2o1 | 0.46
S=C(NCCc1ccccc1)NC1CC2C=CC1C2 (configuration not stated) | -0.15
Oc1ccc2ccccc2c1C1Nc2cccc3cccc(c23)N1 | -0.25
Cc1ccc(Cn2ncc(Br)c2/C=N/NC(=S)NC(C)(C)C)cc1 | -0.09
c1ccc(-c2cc3ncnc(NCc4ccc5c(c4)OCO5)c3s2)cc1 | -1.7
O=S(=O)(CCSc1ncccn1)c1ccc(F)cc1 | 3*
N/C(=N\NS(=O)(=O)c1cc(C(F)(F)F)cc(C(F)(F)F)c1)c1ccccn1 | 1
SMILES | Dicer processing
CSc1nsc(SCC(=O)N2CCCc3ccccc32)n1 | -1.6
Cc1ccc(C2Nn3c(nnc3-c3ccccc3)SC2C(=O)N2CCOCC2)cc1 (configuration not stated) | -0.66
Cc1ccc(Cn2nc(C)ccc2=O)cc1 | 0.06
CSc1ccccc1NC(=O)c1cc2n(n1)C(C(F)(F)F)CC(c1ccco1)N2 (configuration not stated) | -0.22
Cc1cc2n(n1)C(c1cccc(O)c1)Nc1ccccc1-2 (configuration not stated) | 0.25
O/N=C1\CCOc2ccc3ccccc3c21 | -0.27
CSc1nnc2c(n1)OC(C1CC=C(C)CC1)Nc1ccccc1-2 (configuration not stated) | 3.2*
Cc1ccc(Cl)cc1NC(=S)NCCNc1nccc(C(F)(F)F)n1 | -0.65
CC1O[C@]2(C)OC1[C@]1(C)OC(C)[C@H]2O1 (some centres not stated) | -0.31
O=C(CSc1nc2ccccc2nc1N1CCCC1)N1CCCC1 | 0
COCCCNC1=C(C#N)C(=O)NC(c2cccs2)S1 (configuration not stated) | 3.1*
O=C1CSC(=Nc2cc(Cl)c(Cl)cc2Cl)N1CCc1ccccc1 | 3.3*
O=S(=O)(CCN(Cc1cccs1)C(=S)Nc1cccc(F)c1)c1ccc(Cl)cc1 | -1.9
Cc1cc(C)nc(NS(=O)(=O)c2ccc(Nc3nc(-c4cccnc4)cs3)cc2)n1 | -0.72
CCOC(=O)C(=CNc1ccc2c(c1)CCN2C(C)=O)C(=O)OCC | 1.5
c1ccc2[nH]c(Sc3ncnc4sc5c(c34)CCCC5)nc2c1 | -0.78
CCN(C(=Nc1ccc(Cl)cc1)SC)c1ccccc1 | 3.4*
COc1cccc2c1OC(c1cccc(F)c1)N1N=C(c3ccccc3O)CC21 (configuration not stated) | 7*
O=C(O)CSc1nnc2c(n1)[nH]c1ccccc12 | -0.46
CN(C)/C=C(\C(=S)c1ccccc1)c1ccccc1 | -0.79
Cc1ccc(-c2nnc(SCC(=O)OC(C)C)o2)cc1 | 2
CCOc1ccccc1C1C2=C(Nc3c1c(=O)[nH]c(=O)n3C)c1ccccc1C2=O (configuration not stated) | 0.22
COc1ccc(-c2cc3ncc(C(=O)c4cc(F)ccc4O)cn3n2)cc1 | -1.6
CCOC(=O)C1(C(F)(F)F)N=C(N(C)C)Oc2c1c(C)nn2-c1ccccc1 (configuration not stated) | -1.8
COc1cc2ncnc(Sc3ccc(C)cc3)c2cc1OC | -3
SMILES | Dicer processing
CC1(C)SC(c2ccc(C3NC(C(=O)O)C(C)(C)S3)cc2)NC1C(=O)O (configuration not stated) | -2.4
CC(=O)Nc1cccc(-n2nnc(SCC(=O)c3ccc4c(c3)OCCCO4)n2)c1 | 3.1*
CC(C)(C)c1ccc(N2C(=O)CC(c3ccccc3)C2=O)cc1 (configuration not stated) | 5.3*
C=CCN/C(SC)=C(\C#N)S(=O)(=O)c1ccc(Cl)cc1 | -4.3
CCCCC(=O)N(c1ccc2oc(=O)sc2c1)S(=O)(=O)c1ccc(OCC)cc1 | 0.55
CCCS(=O)(=O)N1CCN(Cc2ccco2)CC1 | 2
C=C(c1ccccc1)c1ccc(OC)cc1 | 0.46
O=c1[nH]c(=S)[nH]c2c1cnn2-c1ccc(F)cc1 | 0.35
CCOc1cc(C2C3=C(CC(C)(C)CC3=O)NC3=C2C(=O)CC(C)(C)C3)ccc1OC | -0.91
CCn1c(NCc2cc(Br)ccc2O)nc2ccccc21 | 1.6
COc1cc(C2Oc3c(OC)cccc3C3CC(c4cc(C)ccc4O)=NN32)ccc1O (configuration not stated) | 14*
CCCCc1c(C)nc2ccccc2c1SCCC(=O)O | 3.7*
O=C(CSc1nnc2c(n1)[nH]c1ccccc12)Nc1nnc(-c2ccccc2)s1 | -0.6
Cc1cc(Br)cnc1N=CNO | 0.37
COc1ccc(CNC(=S)NCCCO)cc1 | -1.3
O=C(O)c1nccnc1C(=O)Nc1cccc2c1CCCC2 | -0.09
N#C/C(=N\OS(=O)(=O)c1ccc(Cl)c(Cl)c1)c1c(Cl)cccc1Cl | -0.19
CCc1ccc2nc(NC3=NCN(Cc4ccc(OC)cc4)CN3)nc(C)c2c1 | 2.2
Cc1cc(=O)oc2cc(O)ccc12 | 0.16
Brc1cccc(CSc2ncnc3nc[nH]c23)c1 | -0.24
c1cnc(N2CCN(Cc3ccc4c(c3)OCO4)CC2)nc1 | 0.47
CCOC(=O)C(O)(c1ccc(N(C)C(=O)Nc2ccccc2)cc1)C(F)(F)F (configuration not stated) | 0.79
Cn1cc(Cl)c(/C=C(\C#N)C(=O)c2ccc(Cl)cc2)n1 | 0.36
CSc1sc(C#N)c2c1C(O)CCC2 (configuration not stated) | -1.3
Cc1c(C)c(C)c(S(=O)(=O)NNc2c(Cl)cccc2Cl)c(C)c1C | -0.1
SMILES | Dicer processing
CCc1c(O)c2ccccc2n(C)c1=O | -0.16
O=C(Nc1nc2ccccc2c(=O)s1)c1ccco1 | -0.49
O=C(Oc1ccc2c(=O)c(Oc3ccccc3Cl)coc2c1)c1ccco1 | 8.1
CCc1cc2c(=O)c(-c3nc(C)cs3)c(C)oc2cc1O | -0.56
Nc1nc(-c2ccccc2)cc(=O)[nH]1 | 0.66
Cc1ccc(OCC(O)CN2C(=O)NC(C)(C)C2=O)cc1 (configuration not stated) | 1.3
c1ccc(-c2ccc(C3Nc4cccc5cccc(c45)N3)cc2)cc1 | 3.2*

Screens (PubChem)
